Only some compounds are listed: those with a hit (about 4.7% of all), similar ones and a draw of the others.
TRHR agonist = qHTS for Small Molecule Agonists and Allosteric Enhancers of Human TRH Receptor: Primary Screen for Agonists; TRHR cells, calcium flux fluo-8, FDSS agonist mode; Thyrotropin-releasing hormone receptor (Homo sapiens), P34981; activation, % at 2 µM; AID 493084, 2011; actives 0.18% (n = 360,000); also: 0% is about no effect
Target sequence (P34981 whole entry, looked up): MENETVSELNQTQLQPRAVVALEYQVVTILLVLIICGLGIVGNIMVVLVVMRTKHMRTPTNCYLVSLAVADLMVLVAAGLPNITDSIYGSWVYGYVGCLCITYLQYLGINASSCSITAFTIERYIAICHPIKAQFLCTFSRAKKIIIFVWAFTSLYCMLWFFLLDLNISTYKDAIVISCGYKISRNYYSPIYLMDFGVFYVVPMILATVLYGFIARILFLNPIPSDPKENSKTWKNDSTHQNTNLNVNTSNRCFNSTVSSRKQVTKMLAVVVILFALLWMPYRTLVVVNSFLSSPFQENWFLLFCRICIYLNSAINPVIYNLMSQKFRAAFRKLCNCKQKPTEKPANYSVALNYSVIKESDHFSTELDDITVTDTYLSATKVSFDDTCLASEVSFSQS
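TRHR-expressing cells loaded with fluo-8 calcium dye; 23 nL library compound pin-transferred, kinetic FDSS fluorescence (Ex 480/Em 530) recorded about 180 s for agonist-induced calcium release, before a 10 nM TRH EC20 addition for potentiator mode.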
D1 potentiator = Potentiators of Human D1 Dopamine Receptor: qHTS | D(1A) dopamine receptor (Homo sapiens), P21728 | HEK293 TREx D1 cells, calcium flux, dopamine EC20 potentiation | potentiation, % at 10 µM | actives 0.036% (n = 360,000); in the data active = potentiation above about 30%; also: 0% is about no effect
D1 antagonist = Antagonist of Human D 1 Dopamine Receptor: qHTS; D(1A) dopamine receptor (Homo sapiens), P21728; activity change, negative = inhibition, % at 10 µM; HEK293 TREx D1 cells, calcium flux, dopamine EC80; hits give low values; AID 504652, 2011; actives 3.2% (n = 360,000); in the data active = activity change below about -30%; also: % is scaled to controls: 0 for no effect and ±100 for the full control effect
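Inducible Hek293 Trex D1 cells (tetracycline, overnight, 30 C). Calcium dye 30–90 min RT. Antagonist mode: EC80 dopamine added after 180 s compound read.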
TRHR enhancer = qHTS for Small Molecule Agonists and Allosteric Enhancers of Human TRH Receptor: Primary Screen for Enhancers. enhancement, % at 2 µM. Thyrotropin-releasing hormone receptor (Homo sapiens), P34981. TRHR cells, fluo-8 calcium fluorescence, EC20 TRH enhancement. actives 0.66% (n = 360,000); in the data active = enhancement above about 30%; also: 0% is about no effect
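Enhancer read-out: after compound pinning and an initial kinetic agonist-mode read, an EC20 of TRH (10 nM final) was injected and fluo-8 calcium signal (Ex 480/Em 530) followed at 1 s/cycle for 100 cycles in TRHR-expressing cells.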
D1 ag = Allosteric Agonists of the Human D1 Dopamine Receptor: qHTS. D(1A) dopamine receptor (Homo sapiens), P21728. HEK293 T-REx D1 cells, calcium flux, agonist mode. activation, % at 2 µM. actives 1% (n = 360,000). AID 504660, 2011; also: 0% is about no effect
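Inducible HEK293 T-REx D1 cells, force-coupled to calcium signalling, were plated at 4000 cells/well with tetracycline and held overnight at 30 C. After no-wash calcium dye loading, compound-evoked calcium rise over 180 s flagged agonists.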
* = called active by the depositor; . = not tested or not shown. Rule as the data show it, unless noted: active = activation above about 30%; inactive = the rest.

SMILES	TRHR agonist	D1 potentiator	D1 antagonist	TRHR enhancer	D1 ag
Cc1ccc(C)c(-n2cc(CNC(C)Cn3cncn3)c(-c3ccccc3)n2)c1 (stereo not given)	0	-1	-10	-2	2
CC(=O)Nc1cccc(C(=O)/C=C/c2ccc(N(C)C)cc2)c1	153*	15	6	1	401*
Cc1ccc(Cn2ccnc2SCC(=O)Nc2ccccc2C(F)(F)F)cc1	0	-7	2	1	6
CN(CCOc1ccccc1)CC(=O)Nc1cccc(C#N)c1	0	7	-11	2	3
COc1ccc(C(=O)Nc2ccc(Nc3ccccc3)cc2)cc1[N+](=O)[O-]	1	-2	-19	-1	5
COc1cc(O)c(C(CCN2CCCC2)c2ccc(N(C)C)cc2)c(OC)c1 (stereo not given)	1	-5	-2	-2	5
CCCCOc1ccc(C(=O)Nc2ccc(N3CCN(C)CC3)cc2)cc1	-1	-16	-73*	1	11
CCCOc1ccc(C(=O)c2nc3c(n2O)CCCC3)cc1	0	-5	-32*	6	6
CC(C)(C)NC(=O)Cn1nnc(-c2ccc(OCc3c(F)cccc3Cl)cc2)n1	1	-6	-32*	0	9
O=C(CCSCc1cccc(Cl)c1)NCc1ccc(F)cc1Cl	0	3	0	7	10
Cc1cc2[nH]c(=O)c(=O)[nH]c2cc1S(=O)(=O)N1CCN(c2cccc(Cl)c2)CC1	0	0	-9	-2	3
Cc1cc(/C=C2\SC(=S)N(Cc3ccco3)C2=O)c(C)n1-c1ccccc1	10	-1	-20	6	31*
O=C(Nc1ccc(/C=C/c2nc3ccccc3o2)cc1)c1c(F)cccc1F	2	-10	-42*	4	8
CCc1ccc2c(c1)c(=O)c(S(=O)(=O)c1ccccc1)cn2CC(=O)Nc1ccc(OC)cc1	1	-2	17	10	4
CCC(=O)NC(c1ccc([N+](=O)[O-])cc1)c1c(O)ccc2ccccc12 (stereo not given)	0	0	-37*	3	13
Cc1ccc(NC(=O)Cc2ccc(F)cc2)cc1	0	2	-9	4	-2
Cc1nc2cc(-c3ccccc3)nn2c(C)c1CCC(=O)NCc1ccco1	-1	.	-32*	1	4
Cc1cccc(-c2nc(SCC(=O)Nc3ccc4c(c3)OCO4)c(-c3ccccc3)[nH]2)c1	0	-1	5	9	0
CCCCn1nc2cc(C(=O)NCCc3cccs3)ccc2c1OCC	-1	-11	-67*	-5	1
COCCNC(=O)CN(C(=O)CCC(=O)Nc1ccccn1)c1ccc(C)cc1	0	-4	-6	-3	1
CC(=O)c1cn(CCOc2ccccc2C)c2ccccc12	0	-7	-38*	-6	18
C/C(=N/NC(=O)c1ccccc1)C(=O)O	0	-1	-31*	28	0
CCCCCCc1cc2cc(-c3nnc(-c4cc(OC)c(OC)c(OC)c4)o3)c(=O)oc2cc1O	-1	6	4	-3	0
CN1CCN(c2cc(C(F)(F)F)nc3ccc(F)cc23)CC1	1	-2	0	-4	3
Cc1cccc(C)c1NC(=O)COC(=O)c1c2c(nc3ccccc13)/C(=C\c1ccc3c(c1)OCO3)CCC2	0	-5	-33*	6	94*
SMILES	TRHR agonist	D1 potentiator	D1 antagonist	TRHR enhancer	D1 ag
Cc1ccc(CNc2ccc(-c3nc(-c4ccco4)no3)cc2[N+](=O)[O-])cc1	0	5	6	-1	2
Cc1ccsc1/C=C/C1=Cc2c(sc(NC(=O)CSc3n[nH]c(N)n3)c2C#N)C(C)(C)C1	12	98*	149	18	33*
O=C(NC1CC(=O)N(c2ccc(Cl)cc2)C1)N1CCN(C(=O)c2ccco2)CC1 (stereo not given)	0	-10	13	-1	1
CCOc1ccc(NC(=O)CN(C)Cc2ccc3c(c2)OCO3)cc1S(=O)(=O)N1CCCC1	-1	-6	-35*	-13	0
Nc1[nH]n(-c2ccccc2)c(=O)c1N=Nc1ccc2ncsc2c1	-1	-2	-17	7	0
Cc1csc(NC(=O)C2CC(=O)N(c3ccc(C)c(C)c3)C2)n1 (stereo not given)	0	2	3	3	-1
COc1cc(C(=O)NC(=S)NNC(=O)c2ccc3c(c2)OCO3)cc(OC)c1OC	1	8	-21	3	4
CCN(C(=O)c1cc(S(=O)(=O)N2CCCC2)cn1C)c1ccc(OC)cc1	0	-1	2	6	4
Cc1cnn(-c2cc(N/N=C/c3cccc(F)c3)ncn2)c1	-3	-9	2	36*	0
O=C(O)Cc1ccc(NC(=O)COc2ccc3ccccc3c2)cc1	0	-12	-6	0	1
COc1ccc(/C=C/C(=O)N2CCCc3ccccc32)cc1	-1	-7	-32*	-3	8
O=S(=O)(c1ccc(NC(=S)N/N=C/c2ccc(N3CCOCC3)cc2)cc1)N1CCOCC1	0	-7	-44*	2	2
Cc1ccc(/C=N/NC(=S)N2CCOCC2)cc1	-1	-4	-14	0	3
Cc1nn(-c2ccccc2)c(Cl)c1/C=N/NC(=O)c1ccncc1	0	0	-2	1	5
CCOC(=O)C1(Cc2cccc(OC)c2)CCCN(Cc2cc(OC)c(O)c(OC)c2)C1 (stereo not given)	-1	1	-13	7	4
CCOC(=O)c1sc(=S)n(-c2cccc(C(F)(F)F)c2)c1SC	0	-1	-32*	-5	7
COc1ccc2c(c1)CCc1c(C(=O)Nc3c(C)nn(Cc4ccccc4Cl)c3C)noc1-2	-1	-2	-40*	5	18
O=C(NNC(=O)c1ccccc1F)c1cccc(-n2cccc2)c1	0	-2	-13	-1	1
CCOC(=O)c1cccc(NC(=O)c2ccc3nc(Cc4ccccc4)oc3c2)c1	1	0	-1	4	6
CCOC(=O)Cn1c(=O)n(CC2CCCO2)c2nc(-c3cccc(C)c3)nc(C(N)=O)c21 (stereo not given)	0	1	14	-2	3
O/C(=C\c1ccc2ccccc2n1)c1ccncc1	17	-3	6	-2	45*
CCOc1ccc(-c2nc(SCC(=O)Nc3cc(F)ccc3F)n3[nH]c(=O)cc3n2)cc1	0	-2	9	15	1
CCN(CC)CCCNC(=O)CCCn1c(=O)[nH]c2ccc(Br)cc2c1=O	0	3	-31*	4	0

Screens deposited in PubChem BioAssay by National Center for Advancing Translational Sciences (NCATS).
